An excerpt weighted towards active compounds, which were near 4.1% of everything screened.
TIM10 inh: growth inhibitors of TIM10 yeast strain; S. cerevisiae TIM10 strain growth, BacTiter-Glo luminescence, 24 h; inhibition, % at 10 µM; 330,000 compounds, 1.4% hits; AID 463195;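 active = inhibition of 40% or more at the single tested concentration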;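 also: wild-type TIM10 isogenic control strain grown at permissive 25 °C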
tim23-1 inh: growth inhibitors of tim23-1 mutant yeast. S. cerevisiae tim23-1 growth, BacTiter-Glo luminescence, 24 h. inhibition, % at 20 µM. 330,000 compounds, 1.3% hits;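 active = growth inhibition of the mutant yeast at or above 50%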;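 also: temperature-sensitive mutant grown at 25 °C; plate controls were DMSO-treated mutant yeast for no effect and medium wells lacking yeast for full effect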
NALP1 inh: blocks the NALP1 inflammasome reconstituted in yeast; S. cerevisiae NALP1/ASC/caspase-1 growth, X-gal OD620, 72 h; inhibition, % at 10 µM; 280,000 compounds, 0.61% hits; in the data active = inhibition mostly above about 24%, no sharp cut-off; inactive = mostly below about 32%
PfHsp90 yeast 2: inhibits growth of yeast expressing Plasmodium falciparum Hsp90. inhibition, % at 9.4 µM. 310,000 compounds, 0.32% hits. S. cerevisiae expressing PfHsp90, BacTiter-Glo ATP, 48 h; yeast lacking PDR1 and PDR3 efflux regulators;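 active = every replicate shows inhibition above about 80%, whatever the replicate mean, limit read from the data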;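 also: 0% = DMSO neutral controls and 100% = 20 µM radicicol positive controls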
tim10-1 inh: tim10-1 yeast growth inhibition; AID 463190; inhibition, % at 20 µM; 330,000 compounds, 2.2% hits; S. cerevisiae tim10-1 ts strain growth, BacTiter-Glo, 24 h;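 active = inhibition of at least 40%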;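 also: mutant grown at 25 °C; 0% = DMSO wells with yeast and 100% = wells holding no yeast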
NALP3 yeast inh: blocks the NALP3 inflammasome reconstituted in yeast; 330,000 compounds, 0.39% hits; AID 2825; Yeast reconstituted NLRP3/ASC/caspase-1, beta-gal luminescence, 24 h; inhibition, % at 10 µM;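 active = inhibition of 50% or more; inactive = inhibition below 50%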;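 also: plate controls were induced DMSO wells for no effect and uninduced yeast grown without galactose for full effect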
TIM10 conf: confirmation of TIM10 yeast growth inhibitors | shares compounds with TIM10 inh | S. cerevisiae tim10 strain growth, BacTiter-Glo luminescence, 24 h | inhibition, % at 10 µM | 4,600 compounds, 63% hits | AID 463215;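 active = inhibition of yeast growth at or above a set limit in either of two replicates at 10 µM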;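 also: this counterscreen used the strain with wild-type TIM10; 0% = yeast with DMSO and 100% = medium wells lacking yeast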
* hit, by the source's call; · = no result shown.

SMILES	TIM10 inh	tim23-1 inh	NALP1 inh	PfHsp90 yeast 2	tim10-1 inh	NALP3 yeast inh	TIM10 conf
Cc1ccc(NC(=O)COC(=O)C2=NN(c3ccccc3)C(=O)CC2)c(Br)c1	7	17	·	-11	23	4	·
Cc1[nH]n(-c2ccc([N+](=O)[O-])cc2)c(=O)c1C=NCCc1c(C)[nH]c2ccccc12	45*	8	10	5	21	9	-15
O=C(Nc1ccc(OC(F)(F)F)cc1)C1CCCCN1S(=O)(=O)c1ccccc1 (stereo not given)	11	38	·	6	14	2	·
COc1ccc(C(=O)NCC(=O)NCc2ccncc2)cc1	-2	-5	·	-7	5	13	·
CCc1ccc(C(=O)NNc2ccc(Cl)cc2)cc1	53*	31	10	-2	5	41	53*
CSc1ccc(C(=O)N2CCC(CCC(=O)NCc3ccc(F)cc3)CC2)cc1	9	12	2	-8	6	8	·
Oc1ccccc1/C=N/n1c(COc2ccccc2)n[nH]c1=S	13	42	-23	-6	37	25	·
O=C(NCCc1ccccc1)c1ccc(S(=O)(=O)N2CCCC2)cc1	62*	23	·	-2	19	15	3
Clc1ccc(OCCn2cnc3ccccc32)cc1	10	33	9	-10	27	49	·
COc1cccc(NC(=O)c2ccc(CN3CCN(c4ccccc4)CC3)cc2)c1	51*	26	1	-27	27	31	21
CCOC(=O)C1CCN(C(=O)COc2ccc(S(=O)(=O)N3CCOCC3)cc2C)CC1	-25	5	22	15	18	5	·
Cc1ccc2nc(CSc3nc(C)ccc3C#N)[nH]c2c1	61*	35	-14	5	38	8	48*
CSc1ccc(S(=O)(=O)Nc2ccc3c4c(cccc24)CC3)cc1	42*	45	6	·	30	3	20
COc1ccccc1N1CCN(C(=O)c2cc(S(=O)(=O)N3CCOCC3)ccc2C)CC1	11	-6	·	2	-13	-1	·
Cc1cc(Nc2cccc(Cl)c2)nc(-c2ccccc2O)n1	42*	19	8	-44	18	0	41*
Cc1ccc2cc3cc(C(=O)NCCCN4CCCC4)oc3nc2c1	45*	17	26	-2	6	5	15
CC(CN1CCCCC1)OC(=O)c1cccc(F)c1 (stereo not given)	97*	4	20	-4	-13	23	-8
O=C(Cn1nc(C(=O)O)c2ccccc2c1=O)NC12CC3CC(CC(C3)C1)C2	68*	32	6	1	37	11	20
CCOC(=O)c1ccc2c(c1)nc(SCc1cn3ccsc3n1)n2CC	44*	35	-4	-3	23	16	34*
CN(CC(=O)Nc1ccc(F)cc1)C(=O)CNC(=O)C1CCCCC1	5	-1	·	·	7	15	·
CCCCN(C(=O)c1cc2c(s1)CCCCC2)c1c(N)n(CC(C)C)c(=O)[nH]c1=O	7	8	·	-11	-4	10	·
Oc1ccc(Br)cc1C1Nc2ccccc2S1 (stereo not given)	14	15	13	-23	14	11	·
COc1ccc(CCNC(=O)Oc2ccccc2)cc1OC	15	16	3	19	2	13	·
C=CCc1c(C)nc(-c2ccccc2)nc1Nc1ccc(O)cc1	40*	50	31	20	33	13	31
Cc1cccc(NC(=S)NNC(=O)c2cccc([N+](=O)[O-])c2)c1	16	10	-33	5	10	39	·
CSc1cccc(NC(=S)NC(=O)CCc2ccccc2)c1	18	45	11	10	23	16	·
O=C(Nc1cccc(S(=O)(=O)N2CCCCC2)c1)c1ccc([N+](=O)[O-])o1	46*	-109	6	-3	-43	-3	27
O=C(COc1ccc(Cl)cc1)N1CCN(c2ccc([N+](=O)[O-])c(N3CCCCC3)c2)CC1	42*	38	37	-49	39	15	25

Assay outcomes (PubChem)
